From PubChem BioAssay (Tox21)
Inconclusive results are not listed. Active and inactive are the calls of the source. Unless noted, calls follow the shape of the dose curve; as a rule, active = well fitted cell-killing curve with a large enough effect in the repeat runs; inconclusive = weak or mixed curves; inactive = no such curve, though single readings can be large or run the other way.
% is scaled to controls: 0 for no effect and ±100 for the full control effect.

System: not listed separately
Test: qHTS assay to identify small molecule antagonists of the peroxisome proliferator-activated receptor delta (PPARd) signaling pathway - cell viability counter screen (AID 743213); also: nearly all actives have a fitted effect of over 50% in size
Details: PPARd-bla HEK293H viability, CellTiter-Glo luminescence, 17 h; series mostly up to 62 µM; viability change, negative = cytotoxic: at the top concentration
Procedure, shortened: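 PPARd-bla HEK293H cells were treated with compounds plus agonist L165041 (300 nM final) for 17 h at 37 C. Viability was then read in the same wells by CellTiter-Glo luminescence after 30 min at room temperature.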
With C[Si]1(C)N[Si](C)(C)N[Si](C)(C)N1 the “viability change, negative = cytotoxic” value was -32.8% (inactive). In the case of OC[C@@H](O)[C@H](O)[C@@H](O)[C@@H](O)CO, the “viability change, negative = cytotoxic” value is reported as 4.29% (inactive). For CCCCCC(=O)OCC, the “viability change, negative = cytotoxic” value was 3.98% (inactive). With FC(F)(F)/C(=N\OCC1OCCO1)c1ccc(Cl)cc1 the “viability change, negative = cytotoxic” value was 18.3% (inactive). In the case of CC(C)CCC(=O)CCC(C)C, the “viability change, negative = cytotoxic” value is reported as 1.58% (inactive). For OCCCCCCCl, the “viability change, negative = cytotoxic” value was 9.65% [at 80.4 µM] (inactive). For CCOC(=O)CCCCCCCCC(=O)OCC, the “viability change, negative = cytotoxic” value was 9.99% (inactive). For Nc1ccc(C(=O)OCC(O)CO)cc1 (centres undefined), the “viability change, negative = cytotoxic” value was -6.89% (inactive). With FC(F)(F)c1ccc(Cl)cc1Cl the “viability change, negative = cytotoxic” value was -21.7% (inactive). In the case of Nc1cc(Cl)cc(S(=O)(=O)O)c1O, the “viability change, negative = cytotoxic” value is reported as -15.7% [at 80.4 µM] (inactive). In the case of CCCCCCCCCCC, the “viability change, negative = cytotoxic” value is reported as -27.1% (inactive). In the case of CCCCC/C=C/CC(=O)OC, the “viability change, negative = cytotoxic” value is reported as 11.7% (inactive). For C=C(C)[C@@H]1CC[C@@H](C)C[C@@H]1O, the “viability change, negative = cytotoxic” value was -16.4% (inactive).

Biological target: Peroxisome proliferator-activated receptor delta (Homo sapiens) (UniProt Q03181)
Sequence (Q03181 whole entry, looked up): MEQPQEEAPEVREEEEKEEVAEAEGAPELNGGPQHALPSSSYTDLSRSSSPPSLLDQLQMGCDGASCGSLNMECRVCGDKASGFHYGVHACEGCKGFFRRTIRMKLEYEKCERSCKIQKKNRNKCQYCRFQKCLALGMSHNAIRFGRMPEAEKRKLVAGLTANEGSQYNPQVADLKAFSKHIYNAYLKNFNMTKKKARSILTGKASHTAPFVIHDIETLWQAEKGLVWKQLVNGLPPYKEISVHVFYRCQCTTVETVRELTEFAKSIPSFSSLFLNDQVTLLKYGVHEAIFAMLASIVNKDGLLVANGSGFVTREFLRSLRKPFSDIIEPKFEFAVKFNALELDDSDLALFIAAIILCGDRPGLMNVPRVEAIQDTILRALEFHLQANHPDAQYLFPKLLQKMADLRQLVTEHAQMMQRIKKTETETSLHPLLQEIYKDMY
Test: qHTS assay to identify small molecule antagonists of the peroxisome proliferator-activated receptor delta (PPARd) signaling pathway (AID 743215; active = well fitted inhibition curve with a large enough effect in the signal ratio in the repeat runs, not every such curve was filed as active; the % refers to the signal ratio;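 also: cells stimulated with agonist L165041 at 300 nM final during compound exposure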)
Details: HEK293H PPARd-UAS-bla, beta-lactamase FRET ratio, antagonist, 17 h; series mostly up to 62 µM; ratio activity, negative = inhibition: at the top concentration
Procedure, shortened: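 HEK293H GeneBLAzer PPARd UAS-bla reporter cells; cpd + L165041 300 nM final, 17 h 37 C; LiveBLAzer B/G FRET substrate 2 h RT; fluorescence intensity read-out. Antagonist mode.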
With Nc1ccc(S(=O)(=O)Nc2ccccn2)cc1 the “ratio activity, negative = inhibition” value was 2.94% (inactive). For Cc1cc(C)cc([N+](=O)[O-])c1, the “ratio activity, negative = inhibition” value was -6.36% [at 80.4 µM] (inactive). With CNC(=O)NC the “ratio activity, negative = inhibition” value was -2.14% [at 80.4 µM] (inactive). For C=CCOc1cc(Cl)ccc1C(=O)NCCN(CC)CC, the “ratio activity, negative = inhibition” value was -7.47% (inactive). With CCCCCCCCCCCCC1CO1 (centres undefined) the “ratio activity, negative = inhibition” value was -0.749% (inactive). For C=CCCCCCCCCCCC, the ratio activity, negative = inhibition was 0.24% [at 6.26 µM] (inactive). With CCOC(=O)CCc1ccccc1 the “ratio activity, negative = inhibition” value was 13.3% (inactive). For CN=C(NC#N)NCCSCc1csc(N=C(N)N)n1, the “ratio activity, negative = inhibition” value was 2.8% (inactive). In the case of CCOc1ccc(NC(=O)OC(C)C)cc1OCC, the “ratio activity, negative = inhibition” value is reported as 1.83% (inactive). In the case of NC(Cc1c[nH]c2ccccc12)C(=O)O (centres undefined), the “ratio activity, negative = inhibition” value is reported as -17.4% (inactive). For CCN1CN(CC)CN(CC)C1, the “ratio activity, negative = inhibition” value was 7.16% (inactive). In the case of NCCc1ccn[nH]1, the “ratio activity, negative = inhibition” value is reported as 15% (inactive).

Biological target: Bile acid receptor (Homo sapiens) (UniProt Q96RI1)
Sequence (Q96RI1 whole entry, looked up): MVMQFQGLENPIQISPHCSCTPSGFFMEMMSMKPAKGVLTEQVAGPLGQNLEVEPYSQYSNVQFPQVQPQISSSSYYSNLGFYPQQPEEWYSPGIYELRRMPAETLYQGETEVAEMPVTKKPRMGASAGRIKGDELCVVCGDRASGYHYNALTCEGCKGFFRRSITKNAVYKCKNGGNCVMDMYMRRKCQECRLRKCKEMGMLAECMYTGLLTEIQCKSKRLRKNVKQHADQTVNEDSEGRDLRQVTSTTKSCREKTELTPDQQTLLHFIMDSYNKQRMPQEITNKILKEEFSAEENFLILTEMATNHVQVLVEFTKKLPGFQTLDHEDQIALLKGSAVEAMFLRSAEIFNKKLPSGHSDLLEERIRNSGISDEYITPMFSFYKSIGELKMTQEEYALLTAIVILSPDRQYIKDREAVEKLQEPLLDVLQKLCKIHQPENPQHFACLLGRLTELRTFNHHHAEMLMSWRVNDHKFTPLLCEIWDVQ
Test: qHTS assay to identify small molecule antagonists of the farnesoid-X-receptor (FXR) signaling pathway (AID 743217; active = well fitted inhibition curve with a large enough effect in the signal ratio in the repeat runs, not every such curve was filed as active; the % refers to the signal ratio)
Details: HEK293T FXR-UAS-bla, beta-lactamase ratio, CDCA-stimulated, 16 h; series mostly up to 62.6 µM; activity change, negative = inhibition: at the top concentration
Procedure, shortened: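 Read-out: beta-lactamase FRET fluorescence (LiveBLAzer B/G substrate, 2 h, room temperature) in GeneBLAzer FXR-UAS-bla HEK 293T cells. Compounds were co-dosed with 50 uM chenodeoxycholic acid (final) and incubated 16 h at 37 °C.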
In the case of Nc1ccc(S(=O)(=O)Nc2ccccn2)cc1, the “activity change, negative = inhibition” value is reported as 1.75% (inactive). With Cc1cc(C)cc([N+](=O)[O-])c1 the “activity change, negative = inhibition” value was -0.354% [at 81.1 µM] (inactive). In the case of C=CCOc1c(Br)cc(Br)cc1Br, the “activity change, negative = inhibition” value is reported as -9.86% (inactive). In the case of CC(C)=CC(C)(C)C, the “activity change, negative = inhibition” value is reported as -8.43% (inactive). In the case of O=C1OC(=O)c2cc(Oc3ccc4c(c3)C(=O)OC4=O)ccc21, the “activity change, negative = inhibition” value is reported as -4.51% (inactive). For NS(=O)(=O)c1cc2c(cc1Cl)NC(C(Cl)Cl)NS2(=O)=O (centres undefined), the “activity change, negative = inhibition” value was 10.4% (inactive). With CNC(=O)NC the “activity change, negative = inhibition” value was -1.07% [at 81.1 µM] (inactive). For CCCCCCCCCCCCC1CO1 (centres undefined), the “activity change, negative = inhibition” value was -2.32% (inactive). For CC(=O)Nc1ncc([N+](=O)[O-])s1, the “activity change, negative = inhibition” value was -0.287% (inactive). In the case of Cc1ccc2c(c1)c1c3n2CCNC3CCC1 (centres undefined), the “activity change, negative = inhibition” value is reported as -4% (inactive). With CCOc1ccc(NC(=O)OC(C)C)cc1OCC the “activity change, negative = inhibition” value was 0.241% (inactive). In the case of NS(=O)(=O)c1cc2c(cc1Cl)NC(CC1CCCC1)NS2(=O)=O (centres undefined), the “activity change, negative = inhibition” value is reported as 10.2% (inactive). In the case of CCN1CN(CC)CN(CC)C1, the “activity change, negative = inhibition” value is reported as 3.45% (inactive). With Cc1nc(C)nc(N2C[C@@H](C)N(c3ccnc([C@@H](C)O)n3)[C@@H](C)C2)n1 the “activity change, negative = inhibition” value was -0.23% (inactive).
